Assay results as given in PubChem BioAssay AID2711 (National Center for Advancing Translational Sciences (NCATS), 2010).
The list shows a part of the results. Inconclusive results are not listed. A number with no mark means an inactive call. Active and inactive are the calls of the source. Calls come from the whole dose curve; as a rule, active = well fitted inhibition curve with a large enough effect; inconclusive = small, poorly fitted or top-dose-only effect; inactive = no such curve, though single readings can be large or run the other way.

Assay: Counterscreen for RECQ1 Inhibitors: ADP Fluorescence Polarization Displacement Assay; note: nearly all actives have a fitted effect of over 45% in size
Settings: series mostly up to 228 µM; activity change, negative = inhibition: at the top concentration
Source text: In order to gain further insight into the mode of action of the RECQ1 screening hits, we have profiled them in a set of miniaturized fluorescence polarization assays designed to report on compounds which competitively displace either co-substrate (ATP or DNA). The appropriate fluorescently-labeled probe was used: BODIPY Texas Red-labeled ADP was expected to be competed off by ATP-competitive inhibitors, while single-TAMRA labeled forked-duplex or short single-stranded DNA molecules served as probes for DNA-competitive compounds.
Three uL of reaction buffer (25 mM Tris-HCl (pH 8.0), 5 mM NaCl, 2 mM MgCl2, 1mM DTT, 0.01% Tween- 20, and 2.5 ug/ml poly(dI-dC), containing 300 nM RECQ1 and 500 nM BODIPY Texas Red-ADP (Invitrogen) were dispensed into a 1536-well Greiner black assay plate via solenoid-valve based nanoliter dispensers; 500 nM BODIPY Texas Red-ADP without RECQ1 protein served as a fully-displaced control. Compounds (23 nl each in columns 5-48) were transferred via a Kalypsys pintool equipped with a 1536-pin array. The plates were incubated for 15 min at room temperature and were then transferred into a ViewLux high-throughput CCD imager, where the endpoint fluorescence polarization was measured using 525 nm excitation and 598 nm emission protocol.
% is set by controls: 0 for no effect and ±100 for the full control effect; potency is the fitted concentration of half-maximal effect.

| Structure (SMILES) | activity change, negative = inhibition | Potency |
| --- | --- | --- |
| CC1Cc2ccccc2N1C(=O)CSc1nnc(-c2ccc(S(=O)(=O)N3CCCC3)cc2)n1C (configuration not stated) | 3.82% | – |
| O=C(O)CCn1c(SCc2cc(=O)n3ccccc3n2)nc2ccsc2c1=O | 0.643% | – |
| O=C(NCc1ccccc1)C1=C[C@@H](C2CCCCC2)C[C@@H](OCc2ccc(CO)cc2)O1 | -3.38% [at 91.9 µM] | – |
| CC(=O)Nc1ccc(Nc2c3ccccc3nc3ccccc23)cc1 | 34.5% [at 91.9 µM] | – |
| O=C(CCn1nnc2ccccc2c1=O)N[C@@H](Cc1c[nH]c2ccccc12)C(=O)O | 6.93% | – |
| O=C(NC(Cc1ccccc1)C(=O)N1CCCC1C(=O)O)c1ccccc1 (configuration not stated) | -0.948% | – |
| CC(C)C1N=C2c3ccccc3N=C(SCC(=O)c3ccc(O)c(O)c3)N2C1=O (configuration not stated) | -10.2% [at 91.9 µM] | – |
| COc1cc(C2C(C(=O)c3ccc(C)o3)=C(O)C(=O)N2CCc2ccccc2)ccc1O (configuration not stated) | 6.79% | – |
| O=C(NC(Cc1c[nH]c2ccccc12)C(=O)O)/C(=C/c1ccco1)NC(=O)c1ccccc1 (configuration not stated) | 8.72% | – |
| c1ccc(CSc2nnc(-c3ccco3)c(-c3ccco3)n2)cc1 | – | 50.1 µM (active) |
| O=C(N/N=C/c1sc(N2CCCCC2)nc1-c1cccs1)c1cccnc1 | 59.1% [at 91.9 µM] | – |
| O=C(OCC1O[C@@H](OC(=O)c2cc(O)c(O)c(O)c2)[C@@H](OC(=O)c2cc(O)c(O)c(O)c2)[C@@H](OC(=O)c2cc(O)c(O)c(O)c2)[C@@H]1OC(=O)c1cc(O)c(O)c(O)c1)c1cc(O)c(O)c(O)c1 (some centres not stated) | -12.5% [at 91.9 µM] | – |
